# Assay outcomes: PubChem, National Center for Advancing Translational Sciences (NCATS)
# This is a sample that favours compounds with a hit; in the whole collection about 19% have one here.
# TDP1 cell CPT: qHTS for Inhibitors of human tyrosyl-DNA phosphodiesterase 1 (TDP1): qHTS in cells in presence of CPT. chicken DT40 Tdp1-/-;hTDP1 cells + 20 nM CPT, ATP luminescence, 48 h. Potency, µM (doses to about 46.2 µM), for inactives: at the highest dose activity change, negative = growth inhibition, hits mostly inhibitors. 420,000 compounds, 12% hits. AID 686979, 2013; further: potency means the concentration at half of the fitted maximal effect; nearly all actives have a fitted effect of over 55% in size
#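 Chicken DT40 Tdp1-/- cells stably complemented with human TDP1 were seeded at 400 cells/well in medium containing 20 nM camptothecin, exposed to pin-transferred compounds, and grown at 37 °C for at least 48 hr. Viability was read as ATP luminescence.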
# HT1080 IDH1KD tx: qHTS for induction of synthetic lethality in tumor cells producing 2HG: qHTS for the HT-1080-IDH1KD cell line. AID 686971, 2013. HT-1080 IDH1 knockdown viability, ATP luminescence, 48 h. 360,000 compounds, 2% hits. Potency, µM (top dose mostly 46.1 µM), without a hit: at the top dose activity, negative = toxicity, most hits filed as cytotoxic;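 further: potency means the concentration at half of the fitted maximal effect; 0% = DMSO wells and -100% = cell-free medium wells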
#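 IDH1KD HT-1080 cells, 750/well, RPMI + 5% FBS; compound pinned after 2 h settling; 48 h, 37 °C; CellTiter-Glo luminescence; % activity normalised to DMSO and no-cell wells; curves fitted, classed by r2 and efficacy.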
# IL1B secr inh: qHTS for Inhibitors of Inflammasome Signaling: IL-1-beta AlphaLISA Primary Screen; THP-1 LPS/ATP IL-1B secretion, AlphaLISA, 16 h; hits give low values; activity change, % at 57.5 µM; 360,000 compounds, 4.7% hits; AID 743279, 2014; in the data active means activity change below about -50%; inconclusive means mostly about -30% to -49%
#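 THP-1 cells pretreated 1 hr with compounds (up to 57.5 uM final), then stimulated with LPS (250 ng/mL final) plus ATP (1.25 mM final); secreted IL-1B measured by AlphaLISA after 16 hr, decreased signal indicating inhibition.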
# HT1080NT lethal: qHTS for induction of synthetic lethality in tumor cells producing 2HG: qHTS for the HT-1080-NT fibrosarcoma cell line; HT-1080-NT fibrosarcoma viability, CellTiter-Glo ATP luminescence, 48 h; 360,000 compounds, 1.6% hits; Potency, µM (doses to about 46.1 µM), without a hit: at the top dose activity, negative = less viability, most hits filed as cytotoxic;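 further: NT is the 2HG producing partner of a matched IDH1 knockdown line; potency means the concentration at half of the fitted maximal effect; 0% = DMSO-treated cells and -100% = media-only wells without cells; nearly all actives have a fitted effect of over 55% in size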
#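 750 cells/well, RPMI + 5% FBS; 2 h settle, compound pin-transfer, 48 h at 37 degrees C. CellTiter-Glo 10 min RT, luminescence. Normalized to DMSO and media-only wells.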
# DT40 TDP1 no CPT: qHTS for Inhibitors of human tyrosyl-DNA phosphodiesterase 1 (TDP1): qHTS in cells in absence of CPT; DT40 Tdp1-/- hTDP1 cells, no CPT, ATP luminescence, 48 h; Potency, µM (doses to about 46.2 µM), without a hit: top-dose activity change, negative = growth inhibition, hits mostly inhibitors; 420,000 compounds, 15% hits; further: potency means the concentration at half of the fitted maximal effect; nearly all actives have a fitted effect of over 55% in size
#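 Chicken DT40 Tdp1-/- cells complemented with human TDP1, screened without camptothecin (DMSO vehicle only), 400 cells/well. Compounds pin-transferred, cells incubated at 37 °C for at least 48 hr. Growth read as ATP-dependent luminescence (CellTiter-Glo, 30 min at RT).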
# * = called active by the depositor; ? = inconclusive; · = no result shown; [ ] = dose if it differs, or a comment. Unless noted, the call rests on the fitted dose curve; in most records, active means well fitted curve in the direction sought with a large enough effect; inconclusive means small, poorly fitted or top-dose-only effect, or another doubt; inactive means no such curve, though single readings can be large; an effect the other way counts as inactive or inconclusive. Unless noted, on the % scale 0 is the no-effect control and ±100 the full control effect.
SMILES,TDP1 cell CPT,HT1080 IDH1KD tx,IL1B secr inh,HT1080NT lethal,DT40 TDP1 no CPT
O=C(NC1CCCCCC1)C(=S)NCc1ccccc1,?,-11%,-15,0%,-30%
CCC(Cn1nnc2ccccc2c1=O)NC(=O)Nc1cc(C)cc(C)c1 (stereo not given),-21%,·,·,·,?
O=C(Nc1nnc(C(F)(F)F)s1)c1ccc(Br)s1,13µM*,?,-55*,?,15µM*
COc1ccc2cc(CCNS(=O)(=O)c3ccc(C)cc3)c(=O)[nH]c2c1,-22%,·,·,·,9.2µM*
CN1CCc2c(sc3c2c(=O)n(-c2ccc(Cl)cc2)c2nncn32)C1,?,17%,-19,12%,?
O=C(NCCCNC(=O)c1cccs1)c1cccs1,8.2µM*,3%,15,5%,9.2µM*
CC(C)c1ccc(NC(=O)CSC2=Nc3ccccc3C3=NC(CCC(=O)NC4CCCCC4)C(=O)N23)cc1 (stereo not given),23µM*,·,·,·,23µM*
COc1ccc(Nc2cc(Nc3cc(OC)c(OC)c(OC)c3)ncn2)cc1,18µM*,-8%,-80*,-23%,21µM*
Clc1ccc(-[n+]2c(-c3cccc(Br)c3)[nH]c3nc4ccccc4nc32)cc1,?,28%,·,21%,26µM*
O=C(NC[C@@H]1CCCO1)c1cccc2c1C(=O)c1ccc(Cl)cc1S2(=O)=O,-23%,2%,-54*,-21%,-14%
CC[C@H](C)[C@H]1CNC(=S)N1CC1CCN(CC)CC1,-5%,3%,14,?,1%
COc1ccc(NC(=S)N/N=C/c2ccc(F)c(F)c2)cc1,?,21µM*,10,?,?
O=C(NCc1cccc(F)c1)c1ccc(CN2CC(=O)N3CCCCC3C2=O)cc1 (stereo not given),-9%,·,·,·,-6%
CCCCN1C(=N)N([C@@H](C)CN2CCC[C@H]2CN2C(N)=NC[C@@H]2Cc2ccccc2)C[C@H]1Cc1ccccc1,?,3%,?,11%,?
NC(=S)N=Nc1c(O)n(Cc2ccc(F)cc2)c2ccccc12,16µM*,-29%,0,-25%,?
COc1ccccc1NC(=O)Cc1nnc(SCC(=O)Nc2nccs2)n1C,0%,11%,9,24%,-21%
OC(COCC1CC=CCC1)Cn1cnc2ccccc21 (stereo not given),-24%,-2%,7,-2%,-16%
Cc1ccc(S(=O)(=O)N2CCN(Cc3ccccc3)CC2)s1,-17%,0%,0,-6%,-20%
CC(NC(=S)Nc1ccc(S(=O)(=O)N2CCOCC2)cc1)C1CC2CCC1C2 (stereo not given),?,?,0,?,29µM*
Cc1ccc(C(=O)N2[C@@H]3CN(C)C(=O)[C@@]2(Cc2ccccc2)[C@H]2C(=O)N(Cc4ccccc4)C(=O)[C@@H]32)cc1,0.0052µM*,0%,-9,13%,?
COC(=O)c1cc(Cl)c(NC(=O)c2cc3ccccc3o2)cc1OC,?,22%,18,23%,?
CN(CC(=O)Nc1c(Cl)cccc1Cl)C(=O)C1CSC2(C)CCC(=O)N12 (stereo not given),-21%,0%,15,1%,8%
CCCc1nc2ccc(C)cn2c1Cc1ccc(C)cc1,21µM*,?,-4,?,18µM*
Cc1ccc(-c2cc(C(=O)NCCCN3CCOCC3)c3ccccc3n2)cc1C,-4%,-27%,-10,-22%,?
COc1cc(OC)nc(Nc2nc(C(N)CCc3ccccc3)cs2)n1 (stereo not given),26µM*,?,?,-25%,?
SMILES,TDP1 cell CPT,HT1080 IDH1KD tx,IL1B secr inh,HT1080NT lethal,DT40 TDP1 no CPT
CCC(C(=O)NC1CCCC1)N(C(=O)Cn1nnc(-c2ccc(OC)c(OC)c2)n1)C1CCCCC1 (stereo not given),13µM*,-5%,?,8%[9.24 µM],?
COc1ccc(-c2cc(-c3nnc(COC(=O)CC4CC5CCC4C5)o3)c3ccccc3n2)cc1OC (stereo not given),21µM*,-11%,0,-10%,21µM*
O=C(O/N=C\c1ccc(N2CCCCC2)c([N+](=O)[O-])c1)c1cccc(Cl)c1,-9%,23%,5,0%,?
Cn1c(=O)c2c(nc(OCc3cccnc3)n2Cc2c(F)cccc2Cl)n(C)c1=O,?,7%,-19,-1%,?
CN(C)c1ccc(C=c2c3ccccc3n3c2c2ccccc2[n+]3C)cc1,1.2µM*,8.2µM*,-66*,23µM*,1.5µM*
CCOc1ccc(OCC)c(NC(=O)CCc2nc3cccnc3n2Cc2cccs2)c1,?,·,·,·,16µM*
Cc1ccc(/C=C2\SC(=S)N(CCCC(=O)N3CCOCC3)C2=O)cc1,?,3%,-66*,-1%,?
COc1ccc(NC(=O)Cn2c(=O)n(CCCC(=O)NCCc3ccc(C)cc3)c(=O)c3ccccc32)cc1Cl,-13%,·,·,·,-17%
COc1cc2c(C(=O)N3CCN(c4cccc(Cl)c4)CC3)cn(CC(C)C)c(=O)c2cc1OC,23µM*,?,0,-23%,?
CN(C)CCCN(C(=O)c1cc(-c2cccs2)nc2ccccc12)c1nc2ccc(F)cc2s1,23µM*,21µM*,-59*,8.2µM*,13µM*
Cc1c(NC(=O)CN2C(=O)NC3(CCCCC3)C2=O)c(=O)n(-c2ccccc2)n1C,4%,17%,5,22%,-7%
O=C(c1cccc(S(=O)(=O)N2CCOCC2)c1)N(Cc1nnc(-c2ccccc2Cl)o1)C1CC1,?,-9%,-2,-9%,?
Cc1ccccc1CN(c1ccc(C(=O)N2CCc3ccccc3C2)cc1)S(C)(=O)=O,12µM*,-6%,-7,-4%,15µM*
Cc1ccc(C(=O)COC(=O)CN2C(=O)C3C4CCC(C4)C3C2=O)cc1[N+](=O)[O-] (stereo not given),?,20%,4,5%,?
C=CCCC(=O)N1C[C@H]2CON(C)[C@H]2C[C@H]1c1cccc(N2CCOCC2)c1,0%,2%,-2,12%,-3%
